Molecules are shown by their SMILES. The source made the active and inactive calls.

Assay [1] in a line: small molecules captured by biotinylated probe aFSTL3 – biochemical, small-molecule microarray, fluorescence 635/667, stem cell growth factor project, primary screen (AID 1064).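 Also: measures binding of the biotinylated anti-FSTL3 antibody to printed compounds.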 The conditions noted are these: higher = more signal.
Assay [2] in a line: binders from COS7 lysate, DM2A8 probe, primary screen, torsin A project, cell lysate, small-molecule microarray, fluorescence 635/667 (AID 1065). The conditions noted are these: higher = more signal, COS7 lysate expressing mutant human TOR1A.
Assay [3] can be described thus: small molecules captured by biotinylated probe aFGF2 – biochemical, small-molecule microarray, fluorescence 635/667, stem cell growth factor project, primary screen (AID 1067).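 Also: measures binding of biotinylated aFGF2 protein to printed compounds on slides; z-score merges feature fluorescence and signal-to-noise across triplicate slides.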 The settings on record: higher = more signal.
Assay [4] in a line: small molecules captured by biotinylated probe aFGF10 – biochemical, small-molecule microarray, fluorescence 635/667, stem cell growth factor project, primary screen (AID 1071).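 Also: score merges 667 nm spot intensity and signal to noise from triplicate slides.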 The conditions noted are these: higher = more signal.
In assay [5] the target is Neurogenic locus notch homolog protein 2 (Homo sapiens) (UniProt Q04721). Nature of the assay: small molecules binding Notch2 protein – biochemical, small-molecule microarray, 635 nm fluorescence, stem cell growth factors, primary screen (AID 1073). The conditions noted are these: higher = more signal.
For assay [6], the target named is Pro-neuregulin-1, membrane-bound isoform (Homo sapiens) (UniProt Q02297). Nature of the assay: small molecules binding neuregulin-1 protein – biochemical, small-molecule microarray, fluorescence 635/667, psychiatric disease protein project, primary screen (AID 1075).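 Also: score combines 667 nm spot fluorescence with signal to noise.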 The conditions noted are these: NRG1 binding, 635 nm fluorescence, higher = more signal.
Assay [7] relates to Neuregulin-1 EGF-like domain. Nature of the assay: small molecules binding NRG1 EGF domain – biochemical, small-molecule microarray, 635 nm fluorescence, primary screen (AID 1081).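 Also: binding of the protein to compounds printed on small-molecule microarray slides.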 The conditions noted are these: higher = more signal.
Assay [8] in a line: FRG1 expression reporter modulators in myotubes – cell-based, C2C12 myotubes, firefly/Renilla luciferase, luminescence, FRG1 inhibition for FSHD, primary screen (AID 1084). The settings on record: FRG1 promoter luciferase, higher = more signal, called active from +8 up or from −8 down.
Assay [9] is described as follows: small molecules captured by biotinylated probe aFST – biochemical, small-molecule microarray, fluorescence 635/667, stem cell growth factor project, primary screen (AID 1086).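 Also: score merges 667 nm fluorescence with signal-to-noise of each printed compound spot.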 The settings on record: higher = more signal.
Assay [10] can be described thus: binders of probe aHhip on microarray, primary screen, stem cell growth factor project, biochemical, small-molecule microarray, fluorescence 635/667 (AID 1087).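 Also: score merges spot fluorescence at 667nm with spot signal to noise ratio.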 The conditions noted are these: higher = more signal.
Assay [11] concerns PRMT1 (protein arginine N-methyltransferase 1). Description: small molecules binding arginine methyltransferase PRMT1 – biochemical, small-molecule microarray, 635 nm fluorescence, primary screen (AID 1088).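 Also: binding of Prmt1 protein to compounds spotted on small-molecule microarray slides.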 The conditions noted are these: higher = more signal.
Assay [12] is described as follows: growth effects on S. cerevisiae YJM789 – YJM789 clinical isolate, OD600, 24 h, basal, primary screen (AID 1089).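 Also: growth of clinical yeast isolate S. cerevisiae YJM 789 seeded 1000 cells per well; test concentration not given here.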 The settings on record: higher = more signal, called active from +8 up or from −8 down.
The nature of assay [13]: S. pombe growth modifiers, basal conditions – strain 972, OD600, 24 h, no modulator, primary screen (AID 1090).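 Also: basal condition with compound alone and no growth modifier present; test concentration not given here.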 The conditions noted are these: S. pombe 972 growth, higher = more signal, called active from +8 up or from −8 down.
Assay [14] can be described thus: budding yeast growth modifiers under rapamycin – strain BY4716, OD600, 96 h, primary screen (AID 1091). Also: test concentration not given here. The settings on record: S. cerevisiae BY4716 + rapamycin, higher = more signal, called active from +8 up or from −8 down.
Assay [15] has as its target Torsin-1A-interacting protein 2 (Homo sapiens) (UniProt Q8NFQ8). Nature of the assay: small molecules binding lysate-expressed LULL1 – cell lysate, human LULL1 lysate, 635/667 nm fluorescence, primary screen (AID 1092).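 Also: probe is lysate of COS7 cells overexpressing human LULL1; score merges per-feature 667 nm fluorescence with signal-to-noise.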 The conditions noted are these: small-molecule microarray, hLULL1 lysate binding, 635 nm fluorescence; higher = more signal.
Assay [16] in a line: optical density change of DRC41 E. coli – strain DRC41, OD650, 24 h, E. coli filamentation project, primary screen (AID 1093).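 Also: MC1000 strain lacking acrAB efflux and sulA so SOS filamentation is blocked; test concentration not given here.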 The conditions noted are these: E. coli DRC41 growth, higher = more signal, called active from +8 up or from −8 down.
Assay [17] can be described thus: probe aLefty2 binding to arrayed compounds – biochemical, biotinylated probe, 635/667 nm fluorescence, primary screen (AID 1094).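 Also: score merges spot fluorescence near 667 nm with spot signal-to-noise ratio.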 The settings on record: small-molecule microarray, higher = more signal.
Assay [18] has as its system Noggin (protein binding on small-molecule microarray). Nature of the assay: small molecules binding Noggin protein – biochemical, 635/667 nm fluorescence, primary screen (AID 1095).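 Also: score merges 667 nm feature fluorescence with signal to noise over triplicate slides.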 The conditions noted are these: 635 nm fluorescence, higher = more signal.
The target of assay [19] is Neurogenic locus notch homolog protein 3 (Homo sapiens) (UniProt Q9UM47). Description: small molecules binding NOTCH3 protein – biochemical, 635/667 nm fluorescence, primary screen (AID 1096). The settings on record: small-molecule microarray, 635 nm fluorescence, higher = more signal.
The nature of assay [20]: probe aEGFR binding to arrayed compounds – biochemical, biotinylated probe, 635/667 nm fluorescence, primary screen (AID 1097).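 Also: probe is a biotinylated anti-EGFR antibody binding compounds printed on slides; score combines fluorescence near 667 nm and signal to noise of each spot.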 The settings on record: small-molecule microarray, higher = more signal.

Chain of Torsin-1A-interacting protein 2 (Homo sapiens) (Q8NFQ8 whole entry, looked up): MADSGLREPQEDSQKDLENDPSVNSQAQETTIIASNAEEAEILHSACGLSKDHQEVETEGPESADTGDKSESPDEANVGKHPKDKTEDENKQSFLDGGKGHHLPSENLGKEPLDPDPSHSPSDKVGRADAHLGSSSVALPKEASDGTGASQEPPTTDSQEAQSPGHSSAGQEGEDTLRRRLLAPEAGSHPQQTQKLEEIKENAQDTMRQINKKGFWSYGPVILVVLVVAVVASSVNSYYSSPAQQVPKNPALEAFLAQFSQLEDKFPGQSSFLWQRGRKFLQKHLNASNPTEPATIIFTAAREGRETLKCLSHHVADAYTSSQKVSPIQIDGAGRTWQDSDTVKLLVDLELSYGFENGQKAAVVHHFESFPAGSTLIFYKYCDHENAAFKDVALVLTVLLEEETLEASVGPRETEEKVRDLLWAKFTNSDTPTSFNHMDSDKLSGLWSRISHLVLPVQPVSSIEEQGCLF
Chain of Neurogenic locus notch homolog protein 2 (Homo sapiens) (Q04721 whole entry, looked up, canonical isoform): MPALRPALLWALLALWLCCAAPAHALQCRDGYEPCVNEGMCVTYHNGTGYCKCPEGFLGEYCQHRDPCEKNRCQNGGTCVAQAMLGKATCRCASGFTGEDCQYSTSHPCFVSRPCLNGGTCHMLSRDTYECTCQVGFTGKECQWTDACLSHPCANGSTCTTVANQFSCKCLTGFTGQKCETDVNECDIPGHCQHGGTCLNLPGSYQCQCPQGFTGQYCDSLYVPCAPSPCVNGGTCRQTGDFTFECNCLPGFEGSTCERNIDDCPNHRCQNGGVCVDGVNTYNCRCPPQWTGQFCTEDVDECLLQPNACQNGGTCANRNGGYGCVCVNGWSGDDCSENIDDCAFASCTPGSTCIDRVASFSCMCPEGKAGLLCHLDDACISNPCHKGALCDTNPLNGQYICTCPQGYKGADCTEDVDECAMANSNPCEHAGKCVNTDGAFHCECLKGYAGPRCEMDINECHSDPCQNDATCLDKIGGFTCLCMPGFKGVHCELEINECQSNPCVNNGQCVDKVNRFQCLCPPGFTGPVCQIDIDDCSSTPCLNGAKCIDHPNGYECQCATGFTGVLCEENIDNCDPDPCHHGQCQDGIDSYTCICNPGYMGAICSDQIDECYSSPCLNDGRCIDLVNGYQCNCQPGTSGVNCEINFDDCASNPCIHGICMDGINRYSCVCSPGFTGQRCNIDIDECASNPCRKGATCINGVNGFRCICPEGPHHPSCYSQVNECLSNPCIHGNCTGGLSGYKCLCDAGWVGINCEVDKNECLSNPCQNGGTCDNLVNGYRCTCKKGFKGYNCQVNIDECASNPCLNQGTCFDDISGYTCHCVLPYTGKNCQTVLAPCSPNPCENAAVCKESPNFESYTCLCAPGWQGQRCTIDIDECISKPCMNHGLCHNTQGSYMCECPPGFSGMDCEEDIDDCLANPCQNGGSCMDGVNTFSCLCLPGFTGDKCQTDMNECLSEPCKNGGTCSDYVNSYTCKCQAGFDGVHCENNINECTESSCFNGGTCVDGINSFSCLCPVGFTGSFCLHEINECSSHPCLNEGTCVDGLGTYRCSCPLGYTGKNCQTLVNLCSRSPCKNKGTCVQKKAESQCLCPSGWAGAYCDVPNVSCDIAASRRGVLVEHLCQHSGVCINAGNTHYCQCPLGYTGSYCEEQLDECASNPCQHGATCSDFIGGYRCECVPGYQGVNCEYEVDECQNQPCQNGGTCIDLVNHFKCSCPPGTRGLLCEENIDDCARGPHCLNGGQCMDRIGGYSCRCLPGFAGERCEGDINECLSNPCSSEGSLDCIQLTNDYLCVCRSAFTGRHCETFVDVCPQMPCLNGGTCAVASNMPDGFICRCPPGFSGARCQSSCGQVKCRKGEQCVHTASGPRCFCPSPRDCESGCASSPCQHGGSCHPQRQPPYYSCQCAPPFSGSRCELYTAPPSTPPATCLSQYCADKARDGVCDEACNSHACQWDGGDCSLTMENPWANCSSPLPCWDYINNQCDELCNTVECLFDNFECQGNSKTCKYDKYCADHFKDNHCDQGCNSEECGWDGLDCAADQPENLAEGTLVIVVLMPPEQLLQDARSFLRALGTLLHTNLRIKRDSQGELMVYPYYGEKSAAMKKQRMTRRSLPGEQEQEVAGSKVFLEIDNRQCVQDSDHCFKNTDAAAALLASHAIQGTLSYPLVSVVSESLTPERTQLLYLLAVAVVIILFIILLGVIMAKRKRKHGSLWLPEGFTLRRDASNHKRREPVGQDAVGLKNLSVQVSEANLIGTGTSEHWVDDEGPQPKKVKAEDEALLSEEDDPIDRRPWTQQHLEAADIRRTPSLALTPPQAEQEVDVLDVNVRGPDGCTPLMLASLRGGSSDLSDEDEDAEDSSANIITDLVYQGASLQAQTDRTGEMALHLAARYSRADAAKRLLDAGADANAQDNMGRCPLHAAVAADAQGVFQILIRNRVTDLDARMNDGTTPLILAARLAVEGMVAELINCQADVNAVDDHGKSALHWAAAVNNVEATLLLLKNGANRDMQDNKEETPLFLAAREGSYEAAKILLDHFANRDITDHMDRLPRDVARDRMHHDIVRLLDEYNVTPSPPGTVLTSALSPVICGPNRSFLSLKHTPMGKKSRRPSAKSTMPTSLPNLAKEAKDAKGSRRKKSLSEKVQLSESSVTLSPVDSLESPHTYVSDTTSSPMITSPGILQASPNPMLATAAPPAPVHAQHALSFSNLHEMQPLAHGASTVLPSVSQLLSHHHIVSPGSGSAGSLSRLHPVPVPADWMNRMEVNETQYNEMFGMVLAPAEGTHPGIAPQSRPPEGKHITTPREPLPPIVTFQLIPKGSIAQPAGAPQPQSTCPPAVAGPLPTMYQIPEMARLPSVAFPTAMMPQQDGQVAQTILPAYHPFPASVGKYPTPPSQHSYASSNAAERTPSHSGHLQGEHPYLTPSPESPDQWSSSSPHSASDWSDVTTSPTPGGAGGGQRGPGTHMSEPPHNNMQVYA
Chain of Pro-neuregulin-1, membrane-bound isoform (Homo sapiens) (Q02297 whole entry, looked up, the tested form may be a part, canonical isoform): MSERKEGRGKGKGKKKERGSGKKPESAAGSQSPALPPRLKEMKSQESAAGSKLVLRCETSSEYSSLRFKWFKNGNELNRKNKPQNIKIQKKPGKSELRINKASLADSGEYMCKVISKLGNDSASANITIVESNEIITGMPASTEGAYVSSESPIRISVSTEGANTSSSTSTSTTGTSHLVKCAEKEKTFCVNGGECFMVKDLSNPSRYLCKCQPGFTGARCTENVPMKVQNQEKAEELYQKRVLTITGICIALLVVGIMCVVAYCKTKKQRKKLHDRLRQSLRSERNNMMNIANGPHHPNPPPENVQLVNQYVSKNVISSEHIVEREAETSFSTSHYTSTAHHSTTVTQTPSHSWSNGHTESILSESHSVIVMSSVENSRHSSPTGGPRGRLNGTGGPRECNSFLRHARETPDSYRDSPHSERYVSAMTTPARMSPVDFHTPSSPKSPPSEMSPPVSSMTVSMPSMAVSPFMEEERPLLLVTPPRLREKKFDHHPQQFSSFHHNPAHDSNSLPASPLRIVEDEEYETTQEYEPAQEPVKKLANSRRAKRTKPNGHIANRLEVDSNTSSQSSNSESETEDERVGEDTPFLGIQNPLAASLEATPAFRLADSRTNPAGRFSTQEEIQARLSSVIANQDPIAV

Regarding `COCCOC(=O)N1C(=O)[C@@]2(c3cc(C#CCC(C(=O)OC)C(=O)OC)ccc31)[C@H](c1ccccc1OCCO)N1[C@H](c3ccccc3)[C@H](c3ccccc3)OC(=O)[C@H]1[C@@H]2C(=O)NC[C@H](O)c1ccccc1`, the composite z-score in [1] was -0.0494; in assay [2], 0.114; in [3] it was -0.117; in assay [4] it was 0.791; in assay [5], 0.961; in [6] it was 1.27. Moreover, the composite z-score is 1.15 in [7]; 0.357 in [9]; 0.152 in assay [10]; 1.54 in [11]; 2.32 in assay [15]; 0.032 in assay [17]. Also, the composite z-score in [18] amounted to 1.62; in assay [19], 1.05; in assay [20], 0.379. Besides, the z-score is -0.923 (inactive) in assay [8]; 1.78 (inactive) in assay [12]; 2.17 (inactive) in [13]; 5.84 (inactive) in assay [14]; -0.036 (inactive) in assay [16].
As to `CC1(C)C2C=C(C(O)C3C=CC4C(=O)NC(=O)C4N3Nc3ccc(Cl)cc3Cl)C[C@@H]1C2` (stereo not given in full), the composite z-score in assay [1] was 1.16; in assay [2] it was 0.877; in assay [3] it was 0.0474; in [4] it was 0.519; in [5], 1.59; in [6], 1.5. Moreover, the composite z-score in assay [7] was 0.867; in assay [9], 1.29; in assay [10] it was -0.104; in assay [11], 0.804; in [15] it was 1.33; in assay [17] it was 0.374. For the same compound, the composite z-score in assay [18] stood at 0.178; in assay [19], 0.996; in assay [20] it was 0.279. Moreover, the z-score in assay [8] is -0.505 (inactive); in assay [12], -7.63 (inactive); in [13], -6.77 (inactive); in assay [14], 0.722 (inactive); in [16], -2.98 (inactive).
Take `CN1C(=O)C2C=CC(C(O)c3ccccc3)N(N(c3ccccc3)c3ccccc3)C2C1=O` (stereo not given): the composite z-score in [1] was -0.034; in [2] it was 0.287; in [3], 0.0561; in assay [4], 0.332; in assay [5], 0.924; in [6], 0.647. The composite z-score was 0.553 in [7]; 0.474 in assay [9]; 0.245 in [10]; -0.124 in assay [11]; 0.317 in assay [15]; 0.603 in [17]. Further, the composite z-score is 0.141 in assay [18], 0.422 in assay [19] and -0.0668 in assay [20]. Besides, the z-score was 0.815 (inactive) in assay [8]; 0.0175 (inactive) in assay [12]; 0.808 (inactive) in assay [13]; 0.495 (inactive) in [14]; -0.642 (inactive) in [16].
On to `CC(C)C(O)C1C=CC2C(=O)N(c3ccccc3)C(=O)C2N1Nc1ccc([N+](=O)[O-])cc1` (stereo not given), for which the composite z-score was 0.549 in [1]; -0.0664 in assay [2]; 0.0485 in [3]; 0.569 in assay [4]; 0.951 in assay [5]; 1.34 in [6]. Besides, the composite z-score is 0.8 in [7]; 0.886 in assay [9]; -0.214 in [10]; 0.118 in [11]; 2.89 in [15]; 0.0827 in assay [17]. The composite z-score in assay [18] was -0.0213; in assay [19], 0.614; in [20], 0.117. The z-score in assay [8] is 1.07 (inactive); in assay [12], 0.307 (inactive); in assay [13], 0.815 (inactive); in assay [14], 0.834 (inactive); in [16] it was 0.171 (inactive).
As for `O=C1C2C=CC(C(O)CCc3ccccc3)N(Nc3ccccc3F)C2C(=O)N1c1ccccc1` (stereo not given), the composite z-score in assay [1] was -0.114; in assay [2], 0.203; in assay [3], 0.179; in assay [4], 0.763; in assay [5], 1.68; in [6] it was 0.572. Further, the composite z-score in assay [7] is 1.15; in [9], 1.16; in assay [10], -0.191; in assay [11], 1.49; in assay [15], 3.28; in [17], 0.183. For the same compound, the composite z-score came to 0.279 in assay [18], 1.08 in [19] and 0.0059 in assay [20]. Further, the z-score in assay [8] was 0.957 (inactive); in assay [12] it was -0.566 (inactive); in assay [13], 0.624 (inactive); in assay [14] it was -0.378 (inactive); in [16], -0.0741 (inactive).
